Out of some 190,000 compounds screened, about 4,100 (2.2%) were called active. What follows is part of a selection rich in actives, with near analogues and random picks from the rest. Values without a mark were called inactive.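 How the source made its calls: active means thallium flux slope and its plate-corrected score both differing from the plate sample mean at a set confidence after two filtering rounds, in either direction; inactive means the rest.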

For this assay, the target named is Solute carrier family 12 member 5 (Homo sapiens) (UniProt Q9H2X9). In words: KCC2 cotransporter modulators, thallium flux, primary screen, cell-based, HEK293 KCC2, FluoZin-2 fluorescence, MLSMR (AID 1456).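 Further: slope of fluorescence scaled to starting intensity during 10 to 20 s after thallium.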 The conditions noted are these: KCC2 cells, thallium flux FluoZin-2 fluorescence; at 10 µM.
Sequence of Solute carrier family 12 member 5 (Homo sapiens) (Q9H2X9 whole entry, looked up): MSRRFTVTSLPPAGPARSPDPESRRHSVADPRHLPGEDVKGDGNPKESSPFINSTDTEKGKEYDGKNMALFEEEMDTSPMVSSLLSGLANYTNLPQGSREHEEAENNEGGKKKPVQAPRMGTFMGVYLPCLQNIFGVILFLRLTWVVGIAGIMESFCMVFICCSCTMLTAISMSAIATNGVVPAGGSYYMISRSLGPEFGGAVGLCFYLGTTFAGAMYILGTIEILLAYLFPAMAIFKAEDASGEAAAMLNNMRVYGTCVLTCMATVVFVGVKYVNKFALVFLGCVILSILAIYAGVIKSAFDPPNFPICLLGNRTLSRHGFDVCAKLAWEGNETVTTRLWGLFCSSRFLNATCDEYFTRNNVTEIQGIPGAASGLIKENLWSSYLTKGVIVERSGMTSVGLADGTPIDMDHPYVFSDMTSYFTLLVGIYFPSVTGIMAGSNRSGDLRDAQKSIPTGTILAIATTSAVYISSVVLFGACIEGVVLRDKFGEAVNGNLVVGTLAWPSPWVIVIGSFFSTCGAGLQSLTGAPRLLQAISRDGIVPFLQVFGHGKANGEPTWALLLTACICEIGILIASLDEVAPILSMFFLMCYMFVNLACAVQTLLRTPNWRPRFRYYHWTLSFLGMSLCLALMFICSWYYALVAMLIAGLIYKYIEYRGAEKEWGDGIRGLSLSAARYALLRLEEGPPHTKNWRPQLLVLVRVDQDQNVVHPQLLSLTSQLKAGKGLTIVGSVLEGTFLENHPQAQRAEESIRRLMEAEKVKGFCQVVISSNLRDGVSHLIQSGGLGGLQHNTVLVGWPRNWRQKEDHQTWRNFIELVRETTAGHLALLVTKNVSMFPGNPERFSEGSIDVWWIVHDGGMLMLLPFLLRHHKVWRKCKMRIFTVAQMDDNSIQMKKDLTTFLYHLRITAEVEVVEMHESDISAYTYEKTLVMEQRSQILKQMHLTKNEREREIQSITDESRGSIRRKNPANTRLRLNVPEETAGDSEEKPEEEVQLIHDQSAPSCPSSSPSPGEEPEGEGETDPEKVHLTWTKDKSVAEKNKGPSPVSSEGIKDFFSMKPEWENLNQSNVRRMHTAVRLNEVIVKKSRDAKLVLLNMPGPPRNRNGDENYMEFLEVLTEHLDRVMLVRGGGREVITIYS
As to `Fc1cc(F)c2nc(N3CCOCC3)sc2c1`, the B-score of Tl+ flux slope (higher = more flux/activation; lower = inhibition) is -0.123. As for `NC(=S)Nc1c(Cl)cccc1Cl`, the figure is 0.0214. Regarding `O=C(c1ccncc1)N1CCN(c2ccc3ccccc3n2)CC1`, the B-score of Tl+ flux slope (higher = more flux/activation; lower = inhibition) was -0.588. Under `O=C1CCCCC1C(=O)c1ccccc1` (configuration not stated) stands 0.304; under `Cc1cccc(NS(=O)(=O)c2ccc(C)c(C(N)=O)c2)c1`, 4.67 (active).

With `CCc1nnc(NC(=O)c2cccc(S(=O)(=O)N(C)c3ccc(OC)cc3)c2)s1`, the B-score of Tl+ flux slope (higher = more flux/activation; lower = inhibition) was -0.265. Take `COCCNc1nc(-n2nc(C)cc2C)nc2sc3c(c12)CCCC3`: the B-score of Tl+ flux slope (higher = more flux/activation; lower = inhibition) is -4.01 (active). Under `COc1ccc(F)cc1S(=O)(=O)N1CCCCC1` stands -0.191. As for `CCOc1ccc(-c2n[nH]c(=S)n2/N=C/c2cc3c(cc2[N+](=O)[O-])OCO3)cc1`, the figure is 0.939; as for `CCn1c(SCc2ccccc2)nc2c(c1=O)SCC2`, -2.99 (active); as for `Cc1ccc(Cc2nc(-c3cccc(C)c3)no2)cc1`, -0.589. Under `COC(=O)c1ccccc1NC(=S)NC(=O)c1ccccc1F` stands 4.93; under `CCOc1cccc(/C=N/NC(=S)NCCN2CCOCC2)c1O`, -0.223.

In the case of `Cc1cc(N2CCN(c3ccc(F)cc3)CC2)n2ncnc2n1`, the B-score of Tl+ flux slope (higher = more flux/activation; lower = inhibition) is 0.197. Under `CCOC(=O)c1nnn2c1nc(N1CCN(c3ccccc3)CC1)c1ccccc12` stands -2.78; under `COc1cc(SC#N)ccc1N=Cc1c(C)[nH]n(-c2ccc(C)cc2)c1=O`, 0.0406; under `Cc1ccc(-c2nc(SCC(=O)Nc3ccccc3OC(F)F)c3c(C)c(C(=O)O)sc3n2)cc1`, -0.62. On to `Cc1cccc(NC(=O)CSc2nnc(CCNC(=O)OC(C)(C)C)o2)c1C`, for which the B-score of Tl+ flux slope (higher = more flux/activation; lower = inhibition) is -0.155. Under `CCOC(=O)C1Sc2[nH]c(=O)sc2C(c2ccc(Cl)cc2)C1C(=O)OCC` (configuration not stated) stands -3.93 (active); under `Cc1cc(=O)[nH]c2nnnn12`, 0.843.

For `O=C(NCc1cccnc1)Nc1ccccc1F`, the B-score of Tl+ flux slope (higher = more flux/activation; lower = inhibition) was 0.189. Under `O=[N+]([O-])C(=c1ccc2c(c1)N1C3=C(CCCC3)CC3CCCCC31N=2)[N+](=O)[O-]` (configuration not stated) stands -0.0507; under `Fc1ccc(COc2cccc(-c3n[nH]c(=S)o3)c2)cc1`, 69.9 (active). As for `Cc1csc(=Nc2ccccc2)n1CCO`, the figure is 0.00145; as for `O=C(CSc1nnc2n1CCCN2)c1ccccc1`, -0.0921. As for `CCN(CCNC(=O)C1=C(C)C(=O)OC12CCC(C)CC2)c1ccccc1` (configuration not stated), the figure is 0.78; as for `Cc1ccc(C2CC(c3cccc(C)c3)n3nc(N)nc3N2)cc1` (configuration not stated), 1.35.

In the case of `O=c1[nH]nc(CSCc2ccccc2Cl)[nH]1`, the B-score of Tl+ flux slope (higher = more flux/activation; lower = inhibition) is 1.48. As for `O=S(=O)(c1cccc(-c2nnc3n2CCCCC3)c1)N1CCOCC1`, the figure is -1.09; as for `C=CCNC(=S)NNC(=O)COc1c(Cl)cc(Cl)cc1Cl`, 7.57 (active). As for `Cc1ccc(S(=O)(=O)N(CC(=O)N2CCc3ccccc3C2)c2cccc(Cl)c2)cc1`, the figure is -1.52; as for `CCC1(C)Cc2c(sc3nc(SC)[nH]c(=O)c23)CO1` (configuration not stated), 0.823. As for `CC(=O)Oc1ccccc1C(=O)Nc1ncc([N+](=O)[O-])s1`, the figure is -3 (active); as for `COc1ccc(Cl)cc1C(=O)NNC(=O)c1nc2nc(C)cc(C)n2n1`, -1.53. Take `CCN1CCN(CC(=O)c2cc(OC)c(OC)c(OC)c2)CC1`: the B-score of Tl+ flux slope (higher = more flux/activation; lower = inhibition) was 0.89.

Regarding `Cc1cc(=O)[nH]c(SCC(N)=O)c1C#N`, the B-score of Tl+ flux slope (higher = more flux/activation; lower = inhibition) was 0.485. As for `CC(=O)c1c(C)[nH]c(=S)c(C#N)c1-c1ccc(F)cc1`, the figure is 0.0246; as for `Cc1cc(C(=O)N/N=C/c2ccc(N3CCOCC3)cc2)c(C)o1`, -0.588. Turning to `O=S(=O)(NC(=S)Nc1ccccc1)c1ccc(F)cc1`, the B-score of Tl+ flux slope (higher = more flux/activation; lower = inhibition) was 0.866.

Take `CCOc1c(Nc2cccc(Cl)c2)c(=O)c1=O`: the B-score of Tl+ flux slope (higher = more flux/activation; lower = inhibition) is -0.192. Under `CCOc1cccc(/C=N/N2C(=O)CSC2=S)c1O` stands 5.34 (active).

For `S=C(NCCc1ccccc1)N1CCn2cccc2C1c1ccncc1` (configuration not stated), the B-score of Tl+ flux slope (higher = more flux/activation; lower = inhibition) was -2.41. Under `O=C(COC(=O)c1ccc(S(=O)(=O)Nc2ccccc2)cc1)NCC1CCCO1` (configuration not stated) stands 0.0831. Consider `O=C(Cn1nnc(-c2ccccc2)n1)NCc1ccc2c(c1)OCO2`, for which the B-score of Tl+ flux slope (higher = more flux/activation; lower = inhibition) was -1.86. Under `COc1ccc(NC(=O)C2=C(C)NC(=O)NC2c2ccccc2[N+](=O)[O-])cc1` (configuration not stated) stands -1.15; under `CCc1ccc(Nc2nnc(SCC(=O)c3ccc4c(c3)NC(=O)CO4)s2)cc1`, -5.32 (active); under `O=C(Nc1nnc(C2CC2)s1)C1=NN(C2CCS(=O)(=O)C2)C(=O)CC1` (configuration not stated), 0.0275.

For the compound `S=C(NCCc1ccccc1)Nc1ccccc1`, the B-score of Tl+ flux slope (higher = more flux/activation; lower = inhibition) was -0.293. Under `COc1ccc(CCN2C(=O)N(c3ccc(OC)cc3)C(=O)C2CC(=O)Nc2ccc(OC)cc2)cc1` (configuration not stated) stands 0.0027; under `COC(=O)[C@H](CC(C)C)NC(=O)N1CCCCC1C` (some centres not stated), -0.124; under `O=C(O)C(F)(F)C(NCc1ccccc1)c1ccccc1` (configuration not stated), -0.106. In the case of `O=C(Cn1cnc2c(nnn2Cc2ccc(F)cc2)c1=O)NCc1ccc2c(c1)OCO2`, the B-score of Tl+ flux slope (higher = more flux/activation; lower = inhibition) was -2.61 (active).

Regarding `COc1ccc(Oc2c(Cl)cnn(-c3ccccc3)c2=O)cc1`, the B-score of Tl+ flux slope (higher = more flux/activation; lower = inhibition) is -3.99 (active). As for `CCOCCn1c(-c2ccccc2)nc2ccccc21`, the figure is 0.025. Under `C(=N/Nc1cc(N2CCOCC2)nc(N2CCOCC2)n1)/c1ccccc1` stands -0.154; under `COc1cc([N+](=O)[O-])ccc1NC(=S)N1CCN(c2ccccn2)CC1`, -1.11. As for `COc1ccc(Cl)cc1S(=O)(=O)N1CCC(O)(c2ccc(Cl)cc2)CC1`, the figure is -0.0293; as for `CN(C)CCn1c(=S)[nH]c2ccc(Cl)cc2c1=O`, 4.34 (active).

Turning to `COC(=O)c1scc(C)c1NC(=O)CSc1ccc(Cl)cc1`, the B-score of Tl+ flux slope (higher = more flux/activation; lower = inhibition) is -1.21. Under `O=C1C2C3C=CC(C3)C2C(=O)N1c1ccc(S(=O)(=O)Nc2nccs2)cc1` (configuration not stated) stands 0.592; under `COc1ccccc1NC(=S)NC(=O)C(C)C`, 1.52; under `O=C(NCc1cccnc1)c1nc(-c2cccs2)no1`, 0.407.

As for `CC(=O)Nc1nc(C)c(-c2csc(Nc3ccc(S(N)(=O)=O)cc3)n2)s1`, the B-score of Tl+ flux slope (higher = more flux/activation; lower = inhibition) was 0.404.

`Oc1c(Cl)cc(Cl)c(Cl)c1Cc1c(O)c(Cl)cc(Cl)c1Cl`: the B-score of Tl+ flux slope (higher = more flux/activation; lower = inhibition) is 19.9 (active).

Regarding `O=C(N/N=C1\CCSC1)c1cc(Cl)ccc1O`, the B-score of Tl+ flux slope (higher = more flux/activation; lower = inhibition) is 0.11. Under `Cc1ccc(OCc2nc(C#N)c(N3CCCC3)o2)cc1` stands -0.743. As for `CCOc1ccc2[nH]c(=O)c(CN(Cc3nnnn3Cc3ccccc3)CC3CCCO3)cc2c1` (configuration not stated), the figure is 0.154; as for `O=C1/C(=C/c2ccc3c(c2)OCO3)CCC/C1=C\c1ccc2c(c1)OCO2`, 0.12; as for `COC(=O)c1sccc1NC(=O)c1cc(OC)c(OC)c(OC)c1`, -5.91 (active).

As for `O=C(NC1(C(F)(F)F)NC(=O)N(C2CCCCC2)C1=O)c1ccco1` (configuration not stated), the B-score of Tl+ flux slope (higher = more flux/activation; lower = inhibition) is 0.89.

Take `CC(C)n1cnc2c(Nc3cccc(Cl)c3)nc(N(CCO)CCCO)nc21`: the B-score of Tl+ flux slope (higher = more flux/activation; lower = inhibition) is -2.56 (active). For `O=c1c2ccccc2nc2n1C1(CCCCC1)Cc1ccccc1-2`, the B-score of Tl+ flux slope (higher = more flux/activation; lower = inhibition) is -0.241. As to `COc1ccccc1-n1cnc2cc(NS(=O)(=O)c3ccccc3)ccc21`, the B-score of Tl+ flux slope (higher = more flux/activation; lower = inhibition) is -3.88 (active).

`C/C(=N/NC(=O)c1cc(Cl)ccc1O)C12CC3CC(CC(C3)C1)C2`: the B-score of Tl+ flux slope (higher = more flux/activation; lower = inhibition) is 4.51 (active). Under `O=C(O)c1ccc(NC(=O)c2cn(-c3ccccc3)nc2-c2ccc(Cl)cc2)cc1` stands -0.953. As for `CC(=O)Nc1ccc(/C=C/C(=O)c2ccccc2)cc1`, the figure is -1.42. As for `FC(F)(F)Oc1ccc(NC(=S)NCc2ccccc2)cc1`, the figure is 0.0182; as for `CCC(=O)N1c2ccccc2NC2=C(C(=O)CCC2)C1c1ccco1` (configuration not stated), 1.12. As to `COCc1cc(=O)oc2cc(NS(=O)(=O)c3ccc(C)cc3)ccc12`, the B-score of Tl+ flux slope (higher = more flux/activation; lower = inhibition) was 0.0356.

Take `O=C(Nc1cccnc1)c1cc([N+](=O)[O-])ccc1Cl`: the B-score of Tl+ flux slope (higher = more flux/activation; lower = inhibition) was -0.0312.

With `CC(C)CN(CC(C)C)CC(O)CN(c1ccccc1)S(=O)(=O)c1ccccc1[N+](=O)[O-]` (configuration not stated), the B-score of Tl+ flux slope (higher = more flux/activation; lower = inhibition) was -2.39. As for `S=c1[nH]nc(COc2ccccc2)n1-c1ccccc1`, the figure is 0.195; as for `CC1CCN(Cc2nc(-c3ccc(Cl)cc3)no2)CC1`, -0.00541. For the compound `COc1ccc(C(=O)NC2(C(F)(F)F)NC(=O)N(CCCc3ccccc3)C2=O)c(OC)c1OC` (configuration not stated), the B-score of Tl+ flux slope (higher = more flux/activation; lower = inhibition) is -3.82 (active). Under `O=C(NNC(=O)c1csc(-c2cccnc2)n1)Nc1ccc(Cl)cc1` stands -0.334. With `O=C(CCCN1C(=O)/C(=C/c2ccccc2)SC1=S)Nc1ccc(O)cc1`, the B-score of Tl+ flux slope (higher = more flux/activation; lower = inhibition) is -0.0883. Under `Cc1onc(-c2ccccc2)c1C(=O)N1CCOCC1` stands 0.00257. As for `O=C(c1cccc(C(=O)N2CCc3ccccc32)n1)N1CCc2ccccc21`, the figure is 0.134; as for `Cc1ccc(N=Nc2c(C)[nH]n(-c3ccccc3)c2=O)cc1`, 3.14. As for `COc1cccc2sc(NNC(=O)c3nc4ccccc4s3)nc12`, the figure is 92.4 (active). `CCCc1ccc(C(=O)[C@@H]2[C@@H](C(C)=O)N3c4ccc(F)cc4C=C[C@@H]3[C@@]23C(=O)Nc2ccccc23)cc1`: the B-score of Tl+ flux slope (higher = more flux/activation; lower = inhibition) is 0.383. As for `O=C(Oc1cccnc1)c1cc2ccccc2oc1=O`, the figure is 0.0371; as for `O=c1c(-c2ccc3c(c2)OCCO3)c(C(F)(F)F)oc2cc(O)cc(O)c12`, -2.89 (active); as for `O=C1c2ccccc2NC(c2ccc(-c3cccc(Cl)c3)o2)N1O` (configuration not stated), 35 (active). Under `COc1ccc(OCC(=O)NNC(=O)c2ccc(-c3ccccc3)cc2)cc1` stands -0.294. Under `Cc1cccc(NC(=O)/C(=C\c2ccco2)NC(=O)c2ccccc2)c1` stands 0.0694; under `CC(=O)NNc1cc(=O)c2c(=O)n(C)c(=O)n(C)c2[nH]1`, 6.19 (active).

The values are drawn from PubChem BioAssay AID1456 (Vanderbilt High Throughput Screening Facility, 2008).
